Results from PubChem BioAssay.

Molecular target: Mitogen-activated protein kinase 7 (Homo sapiens) (UniProt Q13164)
Test: Gal4-ERK5 driven luciferase induction – cell-based, HTS, primary screen (AID 1508626);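 also: luciferase driven by Gal4-ERK5 fusion binding five Gal4 sites before minimal TATA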
Settings: HeLa Gal4-ERK5 transactivation, 18 h, at 5 µM, stronger effect = higher value;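 active = luciferase signal above three times the same-plate solvent-only control wells; inactive = the rest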

Mitogen-activated protein kinase 7 (Homo sapiens), sequence (Q13164 whole entry, looked up, the tested form may be a part): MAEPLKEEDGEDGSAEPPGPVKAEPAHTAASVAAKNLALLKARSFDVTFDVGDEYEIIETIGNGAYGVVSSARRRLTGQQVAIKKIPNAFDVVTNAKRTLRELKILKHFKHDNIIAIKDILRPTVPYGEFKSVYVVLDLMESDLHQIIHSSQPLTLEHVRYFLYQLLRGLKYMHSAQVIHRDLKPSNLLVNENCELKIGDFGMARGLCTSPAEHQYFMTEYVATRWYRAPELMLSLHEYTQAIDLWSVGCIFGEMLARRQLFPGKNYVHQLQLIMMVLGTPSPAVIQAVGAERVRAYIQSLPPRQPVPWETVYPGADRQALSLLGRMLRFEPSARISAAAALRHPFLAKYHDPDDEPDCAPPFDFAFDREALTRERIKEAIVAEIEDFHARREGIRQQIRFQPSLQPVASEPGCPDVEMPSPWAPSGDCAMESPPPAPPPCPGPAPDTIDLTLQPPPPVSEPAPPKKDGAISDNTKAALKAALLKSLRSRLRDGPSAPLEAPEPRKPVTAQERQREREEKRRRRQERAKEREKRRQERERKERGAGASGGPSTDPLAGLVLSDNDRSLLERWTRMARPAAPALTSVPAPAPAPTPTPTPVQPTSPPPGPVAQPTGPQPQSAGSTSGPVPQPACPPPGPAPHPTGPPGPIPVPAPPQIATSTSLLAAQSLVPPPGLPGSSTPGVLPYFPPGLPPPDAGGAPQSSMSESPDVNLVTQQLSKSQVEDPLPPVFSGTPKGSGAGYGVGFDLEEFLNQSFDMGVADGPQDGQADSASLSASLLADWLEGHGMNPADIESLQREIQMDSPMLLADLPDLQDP

Luciferase signal, inactive:
CC(=O)OC1CCC2(O)CC1(C)CCC1C2CC1(C)C (stereo not drawn) 36 AU
CC1CCC(C(C)C)C(OC(=O)c2ccccc2)C1 (stereo not drawn) 48 AU
COC(=O)C[C@H]1C(C)(C)[C@@H](OC(C)=O)[C@@H]2CC3C4CC(=O)O[C@@H](c5ccoc5)[C@]4(C)CCC3[C@@]1(C)C2=O (stereo partly drawn) 28 AU
CC(C)CCC[C@@H](C)[C@H]1CC[C@H]2C3=CC[C@H]4C[C@@H](O)CC[C@]4(C)[C@H]3CC[C@]12C 56 AU
O=c1cccc2cc(O)c(O)c(O)c2c1O 60 AU
CC(=O)OC1CC2C(C)(C)C(=O)CCC2(C)C2CCC3(C)C(c4ccoc4)OC(=O)C4OC43C12C (stereo not drawn) 20 AU
CC1(C)[C@@H](O)CC[C@]2(C)[C@H]3C(=O)C=C4[C@H]5C[C@@](C)(C(=O)O)CC[C@]5(C)CC[C@@]4(C)[C@]3(C)CC[C@@H]12 24 AU
COc1cc(OC)c2c(=O)c(OC)c(-c3ccc(OC)c(OC)c3)oc2c1 68 AU
CCC(=O)OC1[C@@H]2CC3=C4CC(=O)O[C@@H](c5ccoc5)[C@]4(C)CCC3[C@@](C)(C2=O)[C@@H](CC(=O)OC)C1(C)C (stereo partly drawn) 20 AU
O=C(NCO)c1cccnc1 68 AU
CC(=O)O[C@@H]1c2c(ccc3ccc(=O)oc23)OC(C)(C)[C@@H]1OC(=O)CC(C)C 188 AU
CC(C)c1c(O)ccc2c1CC[C@H]1C(C)(C)CCC[C@]21C 20 AU
C=C1CCC2C(CC2(C)C)C(=C)CC/C1=N/O (stereo not drawn) 88 AU
